# Assay outcomes from PubChem BioAssay.
# Rows were chosen to be rich in hits. Some 4.6% of all compounds tested hit in one or more screens of this group.
# KKLEB cytotox: counter-screen for CF NF-kB inhibitors: cytotoxicity | KKLEB CF airway cells viability, ATPlite luminescence, overnight; hits give low values; cells stimulated with P. aeruginosa culture filtrate | 0.36% of 360,000 active | activity change (cytotoxicity), % at 5 µM;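 active means corrected activity change at or below -50% at 5 µM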
# HIF-2a inh: HIF-2a inhibition | 786-0 RCC cells HIF-2a reporter, luciferase luminescence, overnight | inhibition, % at 18.8 µM | 0.72% of 360,000 active;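 active means inhibition of the luminescence signal of 40% or more relative to plate controls, in a single-dose primary screen at 18.75 µM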
# Mdm2-MdmX inh: human Mdm2/MdmX binding inhibition; O15151+Q00987; SaOS-2 split-luciferase Mdm2/MdmX complementation, luminescence; inhibition, % at 8 µM; 3% of 330,000 active;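 active means inhibition of at least 50% at 8 µM in the primary screen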
# Peg3 promoter: inhibitors of Peg3 promoter; HeLa PEG-Prom luciferase reporter, luminescence, overnight; inhibition, % at 20 µM; 1.7% of 360,000 active;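 active means inhibition of at least 50% at 20 µM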
# ABHD5-PLIN5 inh: blocks binding of human ABHD5 to perilipin-5; Split G. princeps luciferase complementation, luminescence, 4 h; inhibition, % at 4 µM; 0.78% of 360,000 active; AID 602281;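 active means inhibition above the mean inhibition across every tested compound plus 3 SD, cut at about 22% in these data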;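 further: 0% = DMSO only wells and the 100% control is not disclosed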
# CF NFkB inh: blocks PAF-induced NF-kB reporter in cystic fibrosis cells; AID 588850; inhibition, % at 5 µM; 0.86% of 360,000 active; KKLEB NF-kB-GFP reporter, GFP fluorescence overnight;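 active means at least 50% inhibition at 5 µM, scaled per plate between neutral and stimulator controls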;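 further: PAF is a Pseudomonas aeruginosa culture filtrate used as stimulus; plate controls were PAF-stimulated DMSO wells for no effect and unstimulated DMSO wells for full effect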
# Mdm2 MdmX conf: human Mdm2/MdmX binding inhibition, confirmed; shares compounds with Mdm2-MdmX inh; luminescent assay; inhibition, % at 8 µM; 55% of 10,000 active; AID 489028; in the data active means inhibition above about 40%
# FLuc counter: inhibits full-length luciferase, flagging false Mdm2/MdmX hits; 77% of 6,200 active; SaOS-2 full-length luciferase counterscreen, luminescence; inhibition, % at 8 µM; AID 504607; shares compounds with Mdm2-MdmX inh;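 active means mean inhibition at 8 µM reaching about 37%, which flags the compound as non-specific, limit read from the data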;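 further: p53-null SaOS-2 cells with luciferase driven by a doxycycline-inducible promoter; compound on cells about two nights before reading with doxycycline added after day one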
# * marks the source's active call; other numbers are inactive results; / = no result shown.
SMILES,KKLEB cytotox,HIF-2a inh,Mdm2-MdmX inh,Peg3 promoter,ABHD5-PLIN5 inh,CF NFkB inh,Mdm2 MdmX conf,others
O=C(NC1=C(Nc2ccc(Cl)cc2)C(=O)c2ccccc2C1=O)c1ccccc1,-5.7,7.7,21.7,2.8,-8.7,6.8,/,
CCc1nn2c(=O)c(S(=O)(=O)Nc3ccc(Cl)cc3)c(C)nc2s1,5.1,10.1,15.6,24.1,2.0,-1.4,/,
N/C(=N\OC(=O)C12CC3CC(CC(C3)C1)C2)c1ccncc1,-1.3,-22.0,83.7*,-9.2,-3.3,-9.3,14.1,
Cc1nnc(N2CCC(C(=O)N3CCCCCC3)CC2)c2nn(-c3ccc(Cl)cc3)c(C)c12,-26.9,19.1,59.7*,34.7,10.2,4.9,33.2,FLuc counter=83.0*
CC1(N=Cc2cc(Cl)ccc2O)COP(=O)(Nc2ccccc2)OC1 (configuration not stated),6.1,9.1,/,-3.0,-3.5,16.1,/,
O=c1c2c3c(sc2nc(N2CCNCC2)n1-c1cccc(Cl)c1)CCCCC3,/,/,67.3*,/,/,/,27.0,
CCN(C(=O)[C@@H]1CCCN1C(=O)c1cccs1)c1nc2cc(Cl)ccc2s1,5.2,-50.3,22.7,-48.2,9.3,-4.7,/,
Cc1ccccc1-c1nc2cc(Cl)ccc2o1,4.0,-207.8,-8.5,-267.9,-8.7,-9.9,/,
COc1ccc(-n2c(C)cc(C(=O)Cn3nnc4ccccc4c3=O)c2C)cc1,-2.7,-170.3,-9.8,-155.5,-5.2,4.3,/,
CC(C)Oc1ccc(CNC(=O)Cn2c(=O)c3cccn3c3cccnc32)cc1,10.0,2.6,24.1,17.8,-1.8,0.6,/,
COc1cc(C(=O)OCc2cc(=O)oc3c(C)c(C)ccc23)ccc1OC(F)F,11.2,8.2,60.4*,41.1,-3.9,1.8,11.8,
O=C(N[C@@H]1C/C=C\C[C@H](CC(=O)N(CCO)Cc2ccccc2)C(=O)N[C@@H](Cc2ccccc2)COC1=O)OCC1c2ccccc2-c2ccccc21,-4.0,-2.1,92.7*,67.9*,9.1,4.9,43.1*,FLuc counter=58.6*
Cn1c(-c2ccc(C#N)cc2)c(C#Cc2ccccc2)c2ccccc21,10.2,-73.8,/,-30.2,7.9,-6.9,/,
CC(=O)c1ccc(NC(=O)C(C)OC(=O)c2ccc(Br)o2)cc1 (configuration not stated),10.1,10.0,-0.6,-18.7,-8.0,-6.2,/,
CC1Cc2ccccc2N1C(=O)CN1C(=O)NC(C)(CCc2ccccc2)C1=O (configuration not stated),10.6,10.9,20.1,5.5,-3.4,6.0,/,
Cc1ccc(S(=O)(=O)N2[C@@H](Cc3ccccc3)CO[C@H]2CC(=O)c2cccc3ccccc23)cc1,/,-0.1,/,/,-2.8,/,/,
O=C(Nc1ccnn1C1CCN(C(=O)c2cnsn2)CC1)c1cccc(F)c1,-15.1,-58.4,26.0,-8.8,6.0,14.3,/,
CC1CCCN(c2ncnc3c2cnn3-c2ccccc2)C1 (configuration not stated),-54.5*,17.6,52.4*,2.0,-7.3,-34.1,52.5*,FLuc counter=192.0*
COCCCN1C(=O)C(CC(=O)NC2CCCCC2)CC(C(=O)N(C)C)=C1C (configuration not stated),17.4,3.9,/,-8.0,-3.1,0.6,/,
COc1ccc(-c2cc(C(=O)NCc3ccc(C(F)(F)F)cc3)[nH]n2)c(C)c1,-6.0,0.0,/,-16.5,-1.6,6.5,/,
c1ccc(CNCCC(Cc2ccccc2)c2ccco2)cc1 (configuration not stated),-1.2,17.4,18.8,4.2,-2.6,-0.9,/,
COc1ccccc1NS(=O)(=O)c1cccc(C(=O)NNC(=O)C(C)NC(=O)c2ccco2)c1 (configuration not stated),-10.1,10.7,-14.9,-4.7,0.0,2.6,/,
CCCOc1ccc(/C=N/NC(=O)c2nnn(-c3nonc3N)c2-c2cccs2)cc1OC,-3.3,-11.8,-7.3,-6.0,-14.0,-6.2,/,
COc1ccc(Nc2nc(-c3cccc([N+](=O)[O-])c3)nc3ccccc23)cc1,-16.3,-46.4,55.1*,43.2,3.4,-21.7,14.5,
CN(C)c1ccc(NC(=O)/C=C/c2c(Cl)cccc2Cl)cc1,6.2,-223.6,64.2*,-182.4,-3.6,-16.3,69.1*,FLuc counter=50.3*
COc1ccc(N=c2oc3c(OC)cccc3cc2C(=O)NCc2ccco2)c(OC)c1,12.6,-79.5,67.6*,-50.2,-4.6,-17.7,-10.3,
O=C(NNC(=O)c1cc(-c2ccc(Cl)cc2Cl)nc2ccccc12)Nc1ccccc1,0.2,-73.8,63.9*,-19.6,3.7,-10.2,37.5,
CCOC(=O)c1c(C)[nH]c(C(=O)N/N=C/c2cccc(OC)c2)c1C,-6.3,-101.7,52.6*,-42.4,-0.2,16.8,39.1,
Cc1sc(NC(=O)Cc2ccc3c(c2)OCO3)nc1-c1ccc2c(c1)CCN2C(=O)c1ccccc1F,4.2,-26.3,53.8*,-19.3,-3.4,18.4,31.4,
